Records with an inconclusive call do not appear. The source made the active and inactive calls. Calls follow the shape of the dose curve; as a rule, active = well fitted cell-killing curve with a large enough effect; inconclusive = small, poorly fitted or top-dose-only effect; inactive = flat fitted curve, though single readings scatter.
Assay: Cell Viability - LYMP2-023 (AID 975);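 also: cellular ATP measured by luciferase luminescence as viability proxy; cells exposed to compound for 24 hours at 37 °C; nearly all actives have a fitted effect of over 55% in size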
Settings: LYMP2-023 lymphoblastoid cell viability; series mostly up to 92.2 µM
Method in brief: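 CellTiter-Glo luminescence after 30 min at room temperature; decrease in intracellular ATP reflects toxicity. Cells: human lymphoblastoid line, 2500/well, 24 hr compound exposure at 37 C. AC50 fitted to standard Hill equation from concentration-response.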

SMILES | outcome
COc1ccc(O)cc1 | inactive
CCN(CC)C(=O)c1cccc(C)c1 | inactive
CC(=O)Nc1ccccc1 | inactive
O=C1C(c2[nH]c3ccccc3c2O)=Nc2ccccc21 | inactive
CCCC(O)C(CC)CO (configuration not stated) | inactive
Cc1cc(=O)[nH]c(=S)[nH]1 | inactive
CC(=O)Nc1ccc(C(=O)O)cc1 | inactive
CCCCCCCC(=O)OCC(COC(=O)CCCCCCC)OC(=O)CCCCCCC | inactive
O=C(O)CCCCC1CCSS1 (configuration not stated) | inactive
Cc1cc(C)nc(NS(=O)(=O)c2ccc(N)cc2)n1 | inactive
CC1CC(OC(=O)c2ccccc2O)CC(C)(C)C1 (configuration not stated) | inactive
Cc1c(N(C)C)c(=O)n(-c2ccccc2)n1C | inactive
O=C(c1ccccc1)C(O)c1ccccc1 (configuration not stated) | inactive
C=CCNC(N)=S | inactive
FC(F)(F)C(Cl)Br (configuration not stated) | inactive
CC(=O)OCC(COC(C)=O)OC(C)=O | inactive
Nc1ccc(S(=O)(=O)c2ccc(N)cc2)cc1 | inactive
CC(=O)Nc1cccc(O)c1 | inactive
CC(=O)NS(=O)(=O)c1ccc(N)cc1 | inactive
CCCCCC(N)=O | inactive
CCCCOC(=O)c1ccc(N)cc1 | inactive

Assay: Cell Viability - LYMP2-025 (AID 976)
Settings: LYMP2-025 lymphoblastoid cell viability; series mostly up to 92.2 µM
Method in brief: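 CellTiter-Glo luminescence (cellular ATP) after 24 h compound exposure at 37 C; LYMP2-025 human lymphoblastoid cells, 2500/well, complete medium. Tetraoctylammonium bromide positive control. AC50 by Hill equation fit of qHTS concentration-response.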

SMILES | outcome
COc1ccc(O)cc1 | inactive
CCN(CC)C(=O)c1cccc(C)c1 | inactive
CC(=O)Nc1ccccc1 | inactive
O=C1C(c2[nH]c3ccccc3c2O)=Nc2ccccc21 | inactive
CCCC(O)C(CC)CO (configuration not stated) | inactive
Cc1cc(=O)[nH]c(=S)[nH]1 | inactive
CC(=O)Nc1ccc(C(=O)O)cc1 | inactive
CCCCCCCC(=O)OCC(COC(=O)CCCCCCC)OC(=O)CCCCCCC | inactive
O=C(O)CCCCC1CCSS1 (configuration not stated) | inactive
Cc1cc(C)nc(NS(=O)(=O)c2ccc(N)cc2)n1 | inactive
CC1CC(OC(=O)c2ccccc2O)CC(C)(C)C1 (configuration not stated) | inactive
Cc1c(N(C)C)c(=O)n(-c2ccccc2)n1C | inactive
O=C(c1ccccc1)C(O)c1ccccc1 (configuration not stated) | inactive
C=CCNC(N)=S | inactive
FC(F)(F)C(Cl)Br (configuration not stated) | inactive
CC(=O)OCC(COC(C)=O)OC(C)=O | inactive
Nc1ccc(S(=O)(=O)c2ccc(N)cc2)cc1 | inactive
CC(=O)Nc1cccc(O)c1 | inactive
CC(=O)NS(=O)(=O)c1ccc(N)cc1 | inactive
CCCCCC(N)=O | inactive
CCCCOC(=O)c1ccc(N)cc1 | inactive
